From PubChem BioAssay (Tox21) come the findings set out here.

SMILES strings stand for the structures. Values without a mark were called inactive. Records with an inconclusive call do not appear. The source made the active and inactive calls. Unless noted, calls come from the whole dose curve; as a rule, active = well fitted curve in the direction sought with a large enough effect in the repeat runs; inconclusive = weak or mixed curves; inactive = no such curve, though single readings can be large; an effect the other way counts as inactive or inconclusive.

Test [1] in a line: qHTS assay to identify small molecule antagonists of the estrogen receptor alpha (ER-alpha) signaling pathway using the BG1 cell line in the presence of 0.1 nM 17-beta-estradiol - cell viability counter screen (AID 1259241). Note: nearly all actives have a fitted effect of over 40% in size. Put shortly: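 Cytotoxicity counter-screen: live-cell protease activity measured by fluorescence (30 min reagent step) in the same wells. Cells were VM7Luc4E2 with endogenous ER-alpha and ERE-driven luciferase, treated 22 hr at 37C alongside 0.1 nM 17beta-estradiol final.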
On the technique in general: In qHTS, concentration-response curves come from the screen itself.

Test [2] is described as follows: qHTS assay to identify small molecule antagonists of the androgen receptor (AR) signaling pathway using the MDA cell line in the presence of 0.5 nM R1881 - cell viability counter screen (AID 1259242). Note: nearly all actives have a fitted effect of over 45% in size. Put shortly:
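MDA-kb2 cells (MMTV-luciferase, AR/GR responsive) were treated with compounds plus 0.5 nM R1881 (final) for 16 hr at 37C, 0% CO2. Viability was then read in the same wells as live-cell protease fluorescence (CellTiter-Fluor, 30 min).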

Test [3] concerns the target Androgen receptor (Homo sapiens) (UniProt P10275). The experiment in a line: qHTS assay to identify small molecule antagonists of the androgen receptor (AR) signaling pathway using the MDA cell line in the presence of 0.5 nM R1881 (AID 1259243). Note: nearly all actives have a fitted effect of over 50% in size. Note: potency is the fitted concentration of half-maximal effect. Put shortly: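 MDA-kb2 cells (MMTV-luciferase, responsive to AR and GR) at 3,000/well, rested 5 h at 37C, 0% CO2, then given compounds plus 0.5 nM R1881 (final) for 16 hr. Luciferase read with ONE-Glo after 30 min at room temperature.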

Test [4] deals with Estrogen receptor (Homo sapiens) (UniProt P03372). The experiment in a line: qHTS assay to identify small molecule antagonists of the estrogen receptor alpha (ER-alpha) signaling pathway using the BG1 cell line in the presence of 0.1 nM 17-beta-estradiol (AID 1259244). Note: nearly all actives have a fitted effect of over 50% in size. The gist of the method: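 VM7Luc4E2 cells (endogenous full-length ER-alpha, 4×ERE-luciferase), kept 5 days in phenol red-free, charcoal-stripped FBS medium; 4,000 cells/well. Compounds added with 0.1 nM (final) 17beta-estradiol, 22 hr at 37C; luminescence read with ONE-Glo after 30 min.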

Test [5] in a line: qHTS assay to identify small molecule HDAC inhibitors (AID 1259364). Note: top concentration of the series differs between compounds; nearly all actives have a fitted effect of over 45% in size. The gist of the method: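 Wild-type HCT-116 cells, plated overnight at 37 C, exposed to compounds 2 hr at 37 C; luminogenic HDAC-Glo substrate then added 30 min at room temperature. Luminescence reports relative endogenous class I/II HDAC activity.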
Test [6] is described as follows: qHTS assay to identify small molecule HDAC inhibitors - cell viability counter screen (AID 1259365). Note: series mostly up to about 92 µM; nearly all actives have a fitted effect of over 50% in size. Put shortly: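 CellTiter-Glo luminescence (30 min, room temperature) reported viability after a 2 h compound exposure at 37 C. Cells: wild-type HCT-116, 1,500 per well, seeded the night before.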
A short description of test [7]: qHTS assay to identify small molecule antagonists of the sonic hedgehog signaling (Shh) pathway - cell viability counter screen (AID 1259367). Note: nearly all actives have a fitted effect of over 55% in size. Put shortly: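 Seed 3T3 Gli1-Luc cells at 2,000 per well; incubate 4 hr; add compound in DMSO, then conditioned medium; incubate at 37C with 5% CO2; add CellTiter-Fluor after 23 hr; read fluorescence 1 hr later.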
A short description of test [8]: qHTS assay to identify small molecule agonists of the sonic hedgehog signaling (Shh) pathway (AID 1259368; calls by dose curve;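 note: NIH/3T3-derived 3T3Gli1-Luc cells carrying a stable Gli1-driven firefly luciferase reporter; series mostly up to about 92 µM; nearly all actives have a fitted effect of over 15% in size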). Put shortly:
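NIH/3T3-derived 3T3Gli1-Luc cells with stably integrated Gli1-driven firefly luciferase, 2,000 cells/well, compounds added after 4 hr. Incubated 24 hr at 37C, 5% CO2; luminescence read after 30 min with luciferase reagent at room temperature.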

The nature of test [9]: qHTS assay to identify small molecule agonists of the sonic hedgehog signaling (Shh) pathway - cell viability counter screen (AID 1259366). Note: nearly all actives have a fitted effect of over 50% in size. Put shortly:
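Cytotoxicity counter screen: CellTiter-Fluor reagent added after 23 h compound exposure, then 1 h at 37C and fluorescence read. Cells were 3T3 Gli1-Luc, seeded 2,000 per well and dosed 4 h post-plating.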

Test [10] is described as follows: qHTS assay to identify small molecule phospholipidosis (PLD) inducers (AID 1259344; active = well fitted curve in the direction sought with a large enough effect; an effect the other way counts as inactive or inconclusive). The gist of the method: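 Quantitative HTS in HepG2: compound plus LipidTOX Red dye for 24 h, paraformaldehyde fixation with Hoechst 33342, widefield high-content imaging; amiodarone as positive and DMSO as negative control.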
% is set by controls: 0 for no effect and ±100 for the full control effect.

Estrogen receptor (Homo sapiens), sequence (P03372 whole entry, looked up): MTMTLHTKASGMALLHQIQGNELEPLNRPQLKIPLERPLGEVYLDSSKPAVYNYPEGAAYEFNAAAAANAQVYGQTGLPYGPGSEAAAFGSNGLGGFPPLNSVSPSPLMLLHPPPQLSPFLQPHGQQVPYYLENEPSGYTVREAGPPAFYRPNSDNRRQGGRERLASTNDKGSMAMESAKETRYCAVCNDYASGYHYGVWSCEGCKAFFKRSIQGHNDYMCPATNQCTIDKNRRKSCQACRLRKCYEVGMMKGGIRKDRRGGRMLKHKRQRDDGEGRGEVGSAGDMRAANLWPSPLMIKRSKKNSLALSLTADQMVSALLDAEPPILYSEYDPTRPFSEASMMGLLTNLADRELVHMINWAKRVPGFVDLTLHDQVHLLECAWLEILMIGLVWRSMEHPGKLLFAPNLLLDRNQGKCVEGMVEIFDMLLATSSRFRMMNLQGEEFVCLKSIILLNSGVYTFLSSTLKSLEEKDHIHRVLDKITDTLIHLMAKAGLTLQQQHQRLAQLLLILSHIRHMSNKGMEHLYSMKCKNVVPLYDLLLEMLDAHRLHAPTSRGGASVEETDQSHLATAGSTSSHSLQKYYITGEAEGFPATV
Androgen receptor (Homo sapiens), sequence (P10275 whole entry, looked up): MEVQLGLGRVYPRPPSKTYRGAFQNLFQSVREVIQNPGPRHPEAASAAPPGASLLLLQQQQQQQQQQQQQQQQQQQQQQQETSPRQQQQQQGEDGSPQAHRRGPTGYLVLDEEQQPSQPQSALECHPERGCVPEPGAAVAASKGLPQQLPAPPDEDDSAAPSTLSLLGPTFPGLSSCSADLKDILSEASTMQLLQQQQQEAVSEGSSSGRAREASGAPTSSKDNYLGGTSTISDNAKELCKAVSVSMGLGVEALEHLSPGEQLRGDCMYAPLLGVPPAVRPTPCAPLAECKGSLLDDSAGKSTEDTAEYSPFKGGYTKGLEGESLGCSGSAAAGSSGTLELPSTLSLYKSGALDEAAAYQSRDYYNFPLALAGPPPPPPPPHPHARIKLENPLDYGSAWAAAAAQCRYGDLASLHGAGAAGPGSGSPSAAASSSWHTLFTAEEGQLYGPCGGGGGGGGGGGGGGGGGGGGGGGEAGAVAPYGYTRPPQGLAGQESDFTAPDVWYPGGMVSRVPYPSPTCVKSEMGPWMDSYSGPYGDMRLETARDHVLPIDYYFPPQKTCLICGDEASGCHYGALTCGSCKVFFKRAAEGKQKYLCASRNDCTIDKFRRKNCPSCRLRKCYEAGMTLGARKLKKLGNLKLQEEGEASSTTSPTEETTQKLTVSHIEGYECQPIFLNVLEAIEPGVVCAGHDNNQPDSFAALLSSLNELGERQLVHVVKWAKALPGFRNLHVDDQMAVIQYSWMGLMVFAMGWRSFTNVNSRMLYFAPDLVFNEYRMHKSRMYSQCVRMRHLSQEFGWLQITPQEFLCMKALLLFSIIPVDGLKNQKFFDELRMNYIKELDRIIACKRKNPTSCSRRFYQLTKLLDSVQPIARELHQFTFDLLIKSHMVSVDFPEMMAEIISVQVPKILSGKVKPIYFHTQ

For `O=CC1CC=CCC1` (centres undefined), the Potency entry in test [1], in test [2], in test [3], in test [4], in [5] and in test [6] was “inactive” each time. Further, the Potency entry in test [7] is “inactive”. Besides, in [8], the call was inactive.

For `CC(COCCO)OCCO` (centres undefined), the Potency result in test [1], in test [2], in test [3], in [5], in [6] and in [9] was “inactive” in each case. Moreover, the Potency result in test [7] was “inactive”. In addition, in test [8], the compound was called inactive.

As for `O=C(c1ccc(F)cc1)C1CCN(CCn2c(=S)[nH]c3ccccc3c2=O)CC1`, the Potency entry in test [1], in [2], in [3], in test [5], in test [6] and in test [9] was “inactive” in each case. In test [7], the Potency entry was “inactive”. Further, the result in [8] was inactive.

For `CC(CSC(=O)c1ccccc1)C(=O)N1C[C@@H](Sc2ccccc2)C[C@H]1C(=O)O` (some centres undefined), the activity change, negative = cytotoxicity was 3.73% [at 19 µM] in test [1] and -1.25% [at 19 µM] in [6]. The viability change, negative = cytotoxic is 5.22% [at 19 µM] in test [2], -5.51% [at 19 µM] in test [9] and 1.29% [at 19 µM] in test [7]. Moreover, the Potency result in test [4] and in [10] was “inactive” each time. Moreover, the activity change, negative = inhibition in [5] is 3.83% [at 19 µM].

With `NCc1ccccc1Sc1ccccc1CO`, the Potency result in test [1], in test [2], in test [3], in test [4], in test [10] and in [5] was “inactive” throughout. Moreover, the Potency entry in test [6], in test [9] and in test [7] was “inactive” in each case. Besides, the outcome in test [8] was inactive.

As to `NC(N)=NCCC[C@H](N)C(=O)O`, the activity change, negative = cytotoxicity was 2.44% [at 8.39 µM] in [1] and 4.6% [at 8.39 µM] in [6]. The viability change, negative = cytotoxic is 3.68% [at 8.39 µM] in [2], -3.86% [at 8.39 µM] in test [9] and 1.21% [at 8.39 µM] in [7]. Further, the values for the activity change, negative = inhibition in [4] and in test [5] were 4.47% [at 8.39 µM] and 1.7% [at 8.39 µM], respectively. Moreover, the PLD induction in test [10] is -2.12% [at 7.66 µM]. Further, the activity change in test [8] is -0.124% [at 8.39 µM].

Regarding `COC(=O)C1=C(C)NC(COC(N)=O)=C(C(=O)OC(C)C)C1c1cccc(Cl)c1Cl` (centres undefined), the Potency result in test [1], in test [2], in [3], in test [4], in test [5] and in test [6] was “inactive” throughout. Also, in test [9], the Potency result is “inactive”. Also, the PLD induction in [10] is -2.54% [at 7.66 µM]. Further, in test [8], the result was inactive.

For `c1ccc(-c2ccccn2)nc1`, the Potency entry in test [1], in test [2], in test [3], in test [4], in test [5] and in [6] was “inactive” in each case. The Potency result in test [9] and in test [7] was “inactive” in each case. Moreover, the result in test [8] was inactive.

`CCCCCC[C@@H](O)C/C=C\CCCCCCCC(=O)OC`: the Potency result in [1], in test [2], in test [3], in [4], in test [5] and in [6] was “inactive” in each case. For the same compound, in [9], the Potency entry was “inactive”. In addition, the outcome in [8] was inactive.

Regarding `Cc1cccc(Nc2ccccc2)c1`, the Potency entry in test [1], in [2], in [5], in test [6], in test [9] and in test [7] was “inactive” each time. For the same compound, the Potency in [3] was 24.3 µM (active). In addition, the call in test [8] was inactive.

Take `CCOC(=O)C(O)c1ccccc1` (centres undefined): the Potency entry in test [1], in test [2], in test [3], in test [4], in test [5] and in [6] was “inactive” each time. Further, the Potency entry in test [9] and in [7] was “inactive” each time. Further, the outcome in test [8] was inactive.

For the compound `CN1CCN(C(c2ccccc2)c2ccccc2)CC1`, the Potency entry in [1], in [2], in [3], in test [4], in test [10] and in [5] was “inactive” each time. Also, the Potency entry in test [6] is “inactive”. Besides, the compound was classed as inactive in [8].

On to `C=CCOc1ccccc1OCC(O)CNC(C)C` (centres undefined), for which the Potency result in test [1], in test [2], in test [4], in [10], in [5] and in test [6] was “inactive” throughout. The Potency result in test [9] and in [7] was “inactive” throughout. In [8], the outcome was inactive.

As to `COc1cc2nc(Cl)nc(N)c2cc1OC`, the Potency entry in test [1], in test [2], in [3], in test [4], in test [5] and in [6] was “inactive” in each case. Also, the Potency result in [7] was “inactive”. The compound was called inactive in [8].

With `NCCCN1CCOCC1`, the Potency entry in test [1], in [2], in test [3], in test [4], in test [5] and in test [6] was “inactive” each time. In addition, the Potency entry in test [9] and in [7] was “inactive” each time. For the same compound, the result in test [8] was inactive.

Turning to `CN(C)CCOC(c1ccccc1)c1ccc(Br)cc1` (centres undefined), the Potency entry in test [1], in [2], in [3], in test [4], in test [5] and in test [6] was “inactive” throughout. For the same compound, the Potency entry in test [7] was “inactive”. In addition, the outcome in [8] was inactive.

Consider `C[C@@H](c1ncncc1F)C(O)(Cn1cncn1)c1ccc(F)cc1F` (some centres undefined), for which the Potency entry in test [1], in test [2], in [3], in test [4], in test [10] and in test [5] was “inactive” in each case. In addition, the Potency result in test [6], in test [9] and in [7] was “inactive” in each case. In addition, in test [8], the compound was classed as inactive.

Consider `NCC(=O)CCC(=O)O`, for which the Potency result in test [1], in test [2], in test [4], in [10], in test [5] and in test [6] was “inactive” in each case. Besides, the Potency entry in test [9] and in test [7] was “inactive” each time. The call in [8] was inactive.

For the compound `O=C1OC(CN2CCOCC2)CN1/N=C/c1ccc([N+](=O)[O-])o1` (centres undefined), the Potency result in test [1], in test [2], in test [4], in test [10], in test [5] and in [6] was “inactive” in each case. Further, the Potency entry in test [9] and in test [7] was “inactive” each time. For the same compound, in [3], the Potency was 26.6 µM (active). Besides, in [8], the result was inactive.

Turning to `CCCn1cnc2c1c(=O)n(CCCCC(C)=O)c(=O)n2C`, the Potency result in test [1], in test [2], in [3], in test [4], in test [10] and in test [5] was “inactive” in each case. Besides, the Potency result in [6], in [9] and in test [7] was “inactive” throughout. For the same compound, in [8], the call was inactive.

For the compound `COc1ccc2cccc(CCNC(C)=O)c2c1`, the Potency entry in [1], in [2], in test [3], in test [4], in test [5] and in test [6] was “inactive” each time. Moreover, the Potency result in test [7] was “inactive”. Besides, the result in test [8] was inactive.

Turning to `COc1cccc(N(C)C(=S)Oc2ccc3c(c2)CCCC3)n1`, the Potency result in test [1], in [2], in test [4], in test [10], in [5] and in test [6] was “inactive” each time. In addition, the Potency result in test [9] and in [7] was “inactive” each time. In [8], the outcome was inactive.

As for `CCCCCCCCCCCCCCCCOS(=O)(=O)O`, the Potency result in test [1], in test [2], in test [3], in test [4], in test [5] and in test [6] was “inactive” in each case. Further, in [7], the Potency result is “inactive”. In addition, the result in [8] was inactive.

Turning to `OCCNCc1ccccc1`, the Potency entry in [1], in test [2], in test [3], in test [4], in [5] and in test [6] was “inactive” in each case. Also, the Potency entry in test [9] and in [7] was “inactive” throughout. The call in test [8] was inactive.
